PubChem BioAssay (NCATS)
Records with an inconclusive call do not appear. Calls of active or inactive are those of the source. Calls follow the shape of the dose curve; as a rule, active = well fitted curve in the direction sought with a large enough effect; inconclusive = small, poorly fitted or top-dose-only effect, or another doubt; inactive = no such curve, though single readings can be large; an effect the other way counts as inactive or inconclusive.

Assays:
[1] = Quantitative High-Throughput drug screen in 47 multiple myeloma cell lines against the NCATS MIPE library collection: ARP1_JJKsccF8 cell viability assay (AID 1918928; also: nearly all actives have a fitted effect of over 40% in size)
Outline: (§1)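 Here, 48 h treatment with MIPE 4.0 agents at 37 °C preceded an ATP luminescence read. Plating density was 500 cells per well.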

[2] = Quantitative High-Throughput drug screen in 47 multiple myeloma cell lines against the NCATS MIPE library collection: ARD_JJKsccE7 cell viability assay (AID 1918929)
Outline: (§2)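 Viability readout: CellTiter-Glo luminescence following 5 min room-temperature incubation with reagent. Prior exposure: 48 h, 37C, humidified 5% CO2, 500 cells per well.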

[3] = Quantitative High-Throughput drug screen in 47 multiple myeloma cell lines against the NCATS MIPE library collection: Karpas620_DSMZ cell viability assay (AID 1918959); also: nearly all actives have a fitted effect of over 30% in size
Outline: as §2

[4] = Quantitative High-Throughput drug screen in 47 multiple myeloma cell lines against the NCATS MIPE library collection: KMM1_JCRB cell viability assay (AID 1918960); also: nearly all actives have a fitted effect of over 30% in size
Outline: as §1

[5] = Quantitative High-Throughput drug screen in 47 multiple myeloma cell lines against the NCATS MIPE library collection: JIM3_ECACC cell viability assay (AID 1918963; also: nearly all actives have a fitted effect of over 35% in size)
Outline: as §2

[6] = Quantitative High-Throughput drug screen in 47 multiple myeloma cell lines against the NCATS MIPE library collection: INA6_PLB cell viability assay (AID 1918965; also: nearly all actives have a fitted effect of over 55% in size)
Outline: (§3)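 Approved and investigational drugs from MIPE 4.0 were added by pin tool to 500 cells per well. After 48 hours at 37C, ATP-based CellTiter-Glo luminescence indicated remaining viability.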

[7] = Quantitative High-Throughput drug screen in 47 multiple myeloma cell lines against the NCATS MIPE library collection: JJN3_DSMZ cell viability assay (AID 1918966; also: nearly all actives have a fitted effect of over 50% in size)
Outline: as §2

[8] = Quantitative High-Throughput drug screen in 47 multiple myeloma cell lines against the NCATS MIPE library collection: KHM11_PLB cell viability assay (AID 1918962); also: nearly all actives have a fitted effect of over 35% in size
Outline: as §2

[9] = Quantitative High-Throughput drug screen in 47 multiple myeloma cell lines against the NCATS MIPE library collection: Karpas417_ECACC cell viability assay (AID 1918961); conditions: Karpas417 myeloma viability, CellTiter-Glo ATP luminescence, 48 h; viability (% of DMSO): at 45.8 µM (top of the series)
Outline: as §3

[10] = Quantitative High-Throughput drug screen in 47 multiple myeloma cell lines against the NCATS MIPE library collection: JIM1_ECACC cell viability assay (AID 1918964)
Outline: as §2

Measured: Potency
Potency is read from the fitted curve at half-maximal effect.

CC(C)(Cc1ccc2ccccc2c1)NC[C@@H](O)COc1cccc(Cl)c1C#N
active: [7] 5.9 µM
not listed: [8] | [9] | [10]
inactive: all other assays above

CC(=O)Nc1ccc([C@H](C)C(=O)Nc2ncc(C(C)C)s2)cc1
active: [1] 2.64 µM | [2] 1.18 µM | [3] 2.35 µM | [4] 5.26 µM | [8] 4.69 µM | [5] 7.43 µM | [6] 4.18 µM

O=C(NCc1ccccc1)c1csc(Nc2ccncn2)n1
active: [1] 23.5 µM | [2] 10.5 µM | [3] 6.62 µM | [4] 9.35 µM | [9] 10.5 µM | [8] 20.9 µM | [5] 14.8 µM | [10] 6.62 µM | [7] 16.6 µM

CC(C)OC(=O)CCCC=CC[C@@H]1[C@H](C=C[C@@H](O)COc2cccc(C(F)(F)F)c2)[C@H](O)C[C@@H]1O
active: [1] 20.9 µM | [8] 23.5 µM | [5] 20.9 µM | [6] 11.8 µM
inactive: [2] | [3] | [4] | [10]

NC1CCC(Nc2nc(Nc3ccc(C(=O)N4CCCCC4)cc3)c3ncn(-c4cccc(F)c4)c3n2)CC1 (centres undefined)
inactive: [1] | [2] | [3] | [4] | [9] | [5]

O=C(O)c1ccc(-c2c[nH]c3ncc(-c4ccccc4)cc23)cc1C1CCCC1
active: [2] 0.935 µM
inactive: [1] | [3] | [4]

CC#CCn1c(N2CCC[C@@H](N)C2)nc2c1c(=O)n(Cc1nc(C)c3ccccc3n1)c(=O)n2C
active: [1] 2.96 µM | [7] 3.72 µM
inactive: [2] | [3] | [4] | [8]

O=C(Nc1cc(Cl)cc2c1[nH]c1cnccc12)c1cccnc1
active: [1] 13.2 µM | [4] 6.62 µM | [6] 16.6 µM
inactive: [2] | [3] | [5]

C=C1C(=O)OC2C=C(C)CCC=C(C)CCC12 (centres undefined)
active: [1] 20.9 µM | [2] 23.5 µM | [3] 14.8 µM | [4] 16.6 µM | [10] 14.8 µM | [6] 16.6 µM | [7] 16.6 µM
inactive: [8]

O=C(Nc1ccccc1-c1cn2c(CN3CCNCC3)csc2n1)c1cnc2ccccc2n1
inactive: [2] | [3] | [4]
active: [1] 23.5 µM | [8] 8.33 µM | [5] 33.2 µM | [10] 2.96 µM | [7] 9.35 µM

COc1cc2ncnc(Nc3ccc(F)c(Cl)c3)c2cc1OCCCN1CCOCC1
active: [1] 48.1 µM | [2] 12.1 µM | [3] 6.79 µM | [4] 8.55 µM | [9] 3.4 µM | [8] 3.4 µM | [5] 13.6 µM | [10] 5.4 µM | [6] 5.4 µM | [7] 42.9 µM

N#CC1(c2ccc(NC(=O)c3cccnc3NCc3ccncc3)cc2)CCCC1
active: [6] 18.7 µM
not listed: [7] | [9]
inactive: all other assays above

Cc1ccc(F)c(NC(=O)Nc2ccc(-c3cccc4[nH]nc(N)c34)cc2)c1
active: [1] 26.4 µM | [2] 3.32 µM | [3] 20.9 µM | [4] 4.18 µM | [8] 8.33 µM | [5] 7.43 µM | [6] 16.6 µM | [7] 18.7 µM

CC(C)C(=O)Oc1ccc(CO)cc1[C@H](CCN(C(C)C)C(C)C)c1ccccc1
not listed: [6] | [7] | [8]
inactive: all other assays above

COc1cc(O)c2c(c1)C(=O)c1cc(C)cc(O)c1C2=O
not listed: [6] | [7] | [10]
inactive: all other assays above

O=C(O)c1ccccc1C(=O)Nc1ccc(-c2ccccc2)cc1
inactive: [1] | [2] | [3] | [4] | [8] | [5]

CC(C)(C)c1cc(C(=O)O)c(NC(=O)Nc2ccc3[nH]ncc3c2)s1
not listed: [7] | [9] | [10]
inactive: all other assays above

C[C@H](NC(=O)C(=O)Nc1ccccc1C(C)(C)C)C(=O)N[C@@H](CC(=O)O)C(=O)COc1c(F)c(F)cc(F)c1F
active: [1] 14.8 µM | [2] 1.18 µM | [3] 2.64 µM | [4] 1.66 µM
inactive: [5]

CC=CC(=O)N(CC)c1ccccc1C
active: [1] 5.26 µM
not listed: [6] | [7] | [9]
inactive: all other assays above
